# Test results: paper PMC8384837, “Expanding the binding specificity for RNA recognition by a PUF domain”
# Positions count from the first letter of the chain named.
# Columns and labels:
# Assay in all cases: yeast three-hybrid, YBZ-1, SC-Leu-His + 0.5 mM 3-AT, 4 days
# Conditions in all cases: tags: N-Gal4 AD-HA kept; label: inside an RPR1-promoter hybrid RNA with tandem MS2 sites; ssRNA
# PUM1 PUF domain R8-AFR = PUM1 PUF domain R8-AFR (Homo sapiens, UniProt Q14671 828-1176, N1122A;Y1123F;Q1126R)
# Method in brief: (§1)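 Repeat regions from input (SC-Leu) and selection (SC-Leu-His + 0.5 mM 3-AT) plates were PCR-amplified and Illumina-sequenced after four days of growth. The cells were strain YBZ-1 with a LexA–MS2 coat fusion and a HIS3 reporter, co-expressing Pumilio-1 PUF domain libraries and matching RNA elements from a centromeric plasmid. The interaction score is the log change in variant frequency from input to selection, taken in log2 with a pseudocount of 1 for absent variants.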
# PUM1 PUF domain R8-SWR = PUM1 PUF domain R8-SWR (Homo sapiens, UniProt Q14671 828-1176, N1122S;Y1123W;Q1126R)
# Method in brief: as §1
# PUM1 PUF domain R8-RYL = PUM1 PUF domain R8-RYL (Homo sapiens, UniProt Q14671 828-1176, N1122R;Q1126L)
# Method in brief: as §1
# PUM1 PUF domain R3-LRA = PUM1 PUF domain R3-LRA (Homo sapiens, UniProt Q14671 828-1176, C935L;Q939A)
# Method in brief: as §1
# PUM1 PUF domain R3-NPV = PUM1 PUF domain R3-NPV (Homo sapiens, UniProt Q14671 828-1176, C935N;R936P;Q939V)
# Method in brief: as §1
# PUM1 PUF domain R6-QFR = molecular target: T1, PUM1 PUF domain R6-QFR (Homo sapiens, UniProt Q14671 828-1176, N1043Q;Y1044F;Q1047R)
# T1 sequence: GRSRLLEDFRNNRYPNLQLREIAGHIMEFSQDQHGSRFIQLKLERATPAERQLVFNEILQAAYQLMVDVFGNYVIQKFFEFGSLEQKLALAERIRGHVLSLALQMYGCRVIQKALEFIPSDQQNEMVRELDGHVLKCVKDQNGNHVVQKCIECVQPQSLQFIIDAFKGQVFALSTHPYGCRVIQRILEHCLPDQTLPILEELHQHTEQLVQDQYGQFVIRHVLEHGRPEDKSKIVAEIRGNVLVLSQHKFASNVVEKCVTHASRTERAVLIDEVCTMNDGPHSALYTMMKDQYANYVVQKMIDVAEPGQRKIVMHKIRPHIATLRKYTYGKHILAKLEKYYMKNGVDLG
# Method in brief: as §1
# PUM1 PUF domain R6-NFC = molecular target: T2, PUM1 PUF domain R6-NFC (Homo sapiens, UniProt Q14671 828-1176, Y1044F;Q1047C)
# T2 sequence: T1 sequence with Q216N, R220C
# Method in brief: as §1
# PUM1 PUF domain R5-RHI = PUM1 PUF domain R5-RHI (Homo sapiens, UniProt Q14671 828-1176, C1007R;R1008H;Q1011I)
# Method in brief: as §1
# PUM1 PUF domain R1-KIR = PUM1 PUF domain R1-KIR (Homo sapiens, UniProt Q14671 828-1176, S863K;R864I;Q867R)
# Method in brief: as §1
# PUM1 PUF domain R5-RNR = PUM1 PUF domain R5-RNR (Homo sapiens, UniProt Q14671 828-1176, C1007R;R1008N;Q1011R)
# Method in brief: as §1
sequence,measurement,setting,value
GGCUAGAACUAGUGGAUCCCCCGGCGCCCGGCGGCUCGAGCCCGGGUAAGCGUAAAUAGUCUGCAUGCCGCCGGGCGCCAUGCCUGCAGGUCGACUCUAGAAAACAUG,binding signal,PUM1 PUF domain R8-AFR,3.34 log2 enrichment (interaction score)
same,binding signal,PUM1 PUF domain R8-SWR,5.3 log2 enrichment (interaction score)
same,binding signal,PUM1 PUF domain R8-RYL,5.95 log2 enrichment (interaction score)
GGCUAGAACUAGUGGAUCCCCCGGCGCCCGGCGGCUCGAGCCCGGGUAAGUGUAAUUAGUCUGCAUGCCGCCGGGCGCCAUGCCUGCAGGUCGACUCUAGAAAACAUG,binding signal,PUM1 PUF domain R3-LRA,1.5 log2 enrichment (interaction score)
same,binding signal,PUM1 PUF domain R3-NPV,2.64 log2 enrichment (interaction score)
GGCUAGAACUAGUGGAUCCCCCGGCGCCCGGCGGCUCGAGCCCGGGUAAGUGCAAAUAGUCUGCAUGCCGCCGGGCGCCAUGCCUGCAGGUCGACUCUAGAAAACAUG,binding signal,PUM1 PUF domain R6-QFR,4.65 log2 enrichment (interaction score)
GGCUAGAACUAGUGGAUCCCCCGGCGCCCGGCGGCUCGAGCCCGGGUAAGUGUAAGUAGUCUGCAUGCCGCCGGGCGCCAUGCCUGCAGGUCGACUCUAGAAAACAUG,binding signal,PUM1 PUF domain R3-LRA,4.29 log2 enrichment (interaction score)
GGCUAGAACUAGUGGAUCCCCCGGCGCCCGGCGGCUCGAGCCCGGGUAAGUGUAAAUAGUCUGCAUGCCGCCGGGCGCCAUGCCUGCAGGUCGACUCUAGAAAACAUG,binding signal,PUM1 PUF domain R6-NFC,3.34 log2 enrichment (interaction score)
same,binding signal,PUM1 PUF domain R6-QFR,7.93 log2 enrichment (interaction score)
same,binding signal,PUM1 PUF domain R5-RHI,3.02 log2 enrichment (interaction score)
same,binding signal,PUM1 PUF domain R8-AFR,3.56 log2 enrichment (interaction score)
same,binding signal,PUM1 PUF domain R8-SWR,6.3 log2 enrichment (interaction score)
same,binding signal,PUM1 PUF domain R8-RYL,5.73 log2 enrichment (interaction score)
GGCUAGAACUAGUGGAUCCCCCGGCGCCCGGCGGCUCGAGCCCGGGUAAGUGUAAAUCGUCUGCAUGCCGCCGGGCGCCAUGCCUGCAGGUCGACUCUAGAAAACAUG,binding signal,PUM1 PUF domain R1-KIR,4.83 log2 enrichment (interaction score)
GGCUAGAACUAGUGGAUCCCCCGGCGCCCGGCGGCUCGAGCCCGGGUAAGUGUUAAUAGUCUGCAUGCCGCCGGGCGCCAUGCCUGCAGGUCGACUCUAGAAAACAUG,binding signal,PUM1 PUF domain R5-RHI,5.86 log2 enrichment (interaction score)
GGCUAGAACUAGUGGAUCCCCCGGCGCCCGGCGGCUCGAGCCCGGGUAAGUGUCAAUAGUCUGCAUGCCGCCGGGCGCCAUGCCUGCAGGUCGACUCUAGAAAACAUG,binding signal,PUM1 PUF domain R5-RNR,3.17 log2 enrichment (interaction score)
same,binding signal,PUM1 PUF domain R5-RHI,4.97 log2 enrichment (interaction score)
